The values that follow come from PubChem BioAssay (NCI).

This is part of a sample that, as a whole, favours compounds with a hit. Of some 83,000 tested, about 20% had one in any assay.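 Assay: single dose, 48 h. Readout: percent growth (0 = no net growth; negative = cell death). Active: <10.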 Calls of active or inactive are those of the source.

This experiment concerns IGROV1 ovarian. Kind of experiment: NCI-60 one-dose screen, 48 h (100 = growth as untreated, 0 = no growth, -100 = all killed). As to conditions: 10 µM unless noted.
On to `N#C/C(=C\c1ccc(-c2ccc(Cl)cc2)o1)C(=O)Nc1ncc(Cc2ccc(Br)cc2)s1`, for which the growth was 7.06% (active). Turning to `O=C(COc1ccc(/C=C2\C(=O)Nc3ccc(Cl)cc32)cc1)Nc1ccc(Cl)cc1`, the growth is 59.8% (inactive). As for `CC(O)c1cccc(/C(N)=N/C(N)=N/c2nc3ccccc3s2)c1` (stereo not given), the growth was 92.5% (inactive). For `O=C(CN1CCN(c2cc(=O)[nH]c3ccc(F)cc23)CC1)N(c1ccccc1)c1ccccc1` the value was 99.8% (inactive); for `Cn1c(SCC(=O)c2ccc(Br)cc2)nc2ccccc2c1=O`, 90.5% (inactive). In the case of `NC(N)=NS(=O)(=O)c1ccc(N=Nc2c(N)nn(-c3ccc([N+](=O)[O-])cc3[N+](=O)[O-])c2N)cc1`, the growth was 103% (inactive). Regarding `Cc1cc2nc3c4cc(C#N)ccc4n(CCN(C)C)c3nc2cc1C`, the growth is -1.99% (active).

`O=C(CCCCCCN1CC(=O)N2[C@@H](c3cccs3)c3[nH]c4ccccc4c3C[C@H]2C1=O)NO`: the growth was 94.3% (inactive).

`O=C(CSc1nc2ccccc2c(=O)n1CCc1ccccc1)Nc1ccc(S(=O)(=O)Nc2ccc(Cl)nn2)cc1`: the growth was 95.6% (inactive). Under `CC1=C(C)C(=O)C(Nc2ccc(C)c(C)c2)=C(Br)C1=O` stands 90.9% (inactive).

Take `COc1cc(/C=C2/C(=O)Nc3ccc(Cl)cc32)ccc1OCc1ccc(Cl)cc1`: the growth was 77.3% (inactive). Under `Cc1ccc2c(n1)C(=O)C(Cl)=C(Nc1ccc(C(C)C)cc1)C2=O` stands -53% (active). `CN1CCN(c2ccc(Nc3nc(NCCNS(=O)(=O)c4ccccc4)c4sccc4n3)cc2)CC1`: the growth was 95.9% (inactive). On to `CNC(=O)c1cc(N2CCc3cc(NC(=O)Nc4ccc(N5CCN(C)CC5)c(C(F)(F)F)c4)ccc32)ccn1`, for which the growth was 96.2% (inactive).

Turning to `C=C(C)[C@@H]1CC[C@]2(COCCCNCCCN)CC[C@]3(C)[C@H](CC[C@@H]4[C@@]5(C)CC[C@H](O)C(C)(C)[C@@H]5CC[C@]43C)[C@@H]12`, the growth was -82.9% (active).

`CN1CCN(Cc2ccc(NC(=O)c3cncc(C#Cc4cnc5ccc(OCC6COC6)nn45)c3)cc2C(F)(F)F)CC1`: the growth is -39% (active). Regarding `CCN(CC)S(=O)(=O)c1ccc(-c2nc(C(Cl)Cl)nc3cc(-c4ccc(F)cc4)nn23)cc1`, the growth was 56.9% (inactive). Turning to `O=C(COc1ccc(/C=C2\C(=O)Nc3ccc(F)cc32)cc1)Nc1ccccc1`, the growth was 109% (inactive). Consider `CN1CCN(c2ccc(Nc3nc(NCCCNS(=O)(=O)c4ccc(F)cc4)c4sccc4n3)cc2)CC1`, for which the growth is 81.6% (inactive). For `COc1cccc(N2CCN(C3=C(Cl)C(=O)c4ncccc4C3=O)CC2)c1`, the growth was 80.8% (inactive). `C#CCOc1cccc(-c2nc(N)nc(Nc3ccccc3SSc3ccccc3Nc3nc(N)nc(-c4cccc(OCC#C)c4)n3)n2)c1`: the growth is -5.3% (active). Turning to `O=C(CSc1nnc(-c2ccc(Cl)cc2)n1-c1ccccc1)Nc1ccc(Cl)cc1`, the growth was 23.3% (inactive).

In the case of `NC(=O)n1c(=O)n(-c2cccc(C(F)(F)F)c2)c(=O)c2cc(-c3ccc(F)cc3F)ccc21`, the growth is 14.8% (inactive). For `C#CCOc1ccc(/C=N/Nc2nc(-c3ccc(OC)cc3)cs2)cc1` the value was 96.6% (inactive). On to `O=C(CSc1nnc(-c2ccc(Cl)cc2)n1-c1ccccc1)Nc1ccccc1Cl`, for which the growth is 52.3% (inactive). For `CCOC(=O)c1c(NC(=O)c2cccc(C(F)(F)F)c2)sc2c3c(ccc12)OCN(C)C3`, the growth was -78.7% (active). On to `CN1CCN(Cc2ccc(NC(=O)c3cncc(C#Cc4cnc5ccc(OCCCS(C)(=O)=O)nn45)c3)cc2C(F)(F)F)CC1`, for which the growth was -13.9% (active). For `CCOC(=O)c1c(NCC(=O)Nc2cccc([N+](=O)[O-])c2)sc(C(C)=O)c1C` the value was 22% (inactive); for `N#Cc1c(-c2cccs2)cc(-c2cnccn2)nc1SCC(=O)N/N=C/c1ccccc1`, 61.9% (inactive). Take `CN1CCN(Cc2ccc(NC(=O)c3cncc(C#Cc4cnc5ccc(O[C@@H]6CCOC6)nn45)c3)cc2C(F)(F)F)CC1`: the growth was -51.9% (active). Take `O=C(CCCCCCNC(=O)c1csc(Br)n1)NO`: the growth is 36.4% (inactive).

In the case of `O=C(NCCNc1cc(-c2cn(-c3ccccc3)nc2-c2cccc(O)c2)ccn1)Nc1cc(C(F)(F)F)cc(C(F)(F)F)c1`, the growth was 82.2% (inactive). Take `COC(=O)c1ccc(NC2=C(Cl)C(=O)c3nc(C)ccc3C2=O)cc1`: the growth is 41.4% (inactive). For the molecule `CCOP(=O)(OCC)OC[C@]12CCC(C)(C)C[C@H]1C1=CC[C@@H]3[C@@]4(C)CC[C@H](OP(=O)(OCC)OCC)C(C)(C)[C@@H]4CC[C@@]3(C)[C@]1(C)CC2`, the growth was 68.1% (inactive). As to `C/C(=N/N)c1nnn(-c2ccc(Br)cc2)c1C`, the growth is 95.1% (inactive). For the molecule `O=C(N/N=C\c1ccc(F)cc1)c1ccc2nc(-c3ccc(Br)cc3)[nH]c2c1`, the growth was 3.87% (active). For `O=C1Nc2ccc(F)cc2/C1=C\C(=O)c1ccc(NS(=O)(=O)c2ccccc2)cc1`, the growth is 87.2% (inactive). As for `CCCCCc1ccc(S(=O)(=O)Nc2cc(-c3csc(N)n3)ccc2OC)cc1`, the growth was 84.5% (inactive). For `CN1CCN(c2ccc(Nc3nc(NCCNS(=O)(=O)c4ccc5ccccc5c4)c4sccc4n3)cc2)CC1` the value was 82.3% (inactive); for `CCn1c2ccc(/C=N/N(C)S(=O)(=O)CCN(C)C)cc2c2cc(/C=N/N(C)S(=O)(=O)CCN(C)C)ccc21`, 2.68% (active).
